Experiment in all cases: yeast three-hybrid, YBZ-1, SC-Leu-His + 0.5 mM 3-AT, 4 days
Common to all, as to conditions: tags: N-Gal4 AD-HA kept; label: inside an RPR1-promoter hybrid RNA with tandem MS2 sites; ssRNA

One assay concerns the target PUM1 PUF domain R7-RPE (Homo sapiens, UniProt Q14671 828-1176, S1079R;N1080P). The method, boiled down: (§1)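 The interaction score is the log change in variant frequency from input to selection. Scores were computed in log2 with a pseudocount of 1 for absent variants, using Illumina sequencing of PCR-amplified repeat regions. The input came from four days on SC-Leu and the selection from four days on SC-Leu-His + 0.5 mM 3-AT. The cells were strain YBZ-1 (LexA–MS2 coat fusion, HIS3 reporter) co-expressing Pumilio-1 PUF domain libraries and matching RNA elements from a centromeric plasmid.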

Another assay has as its target PUM1 PUF domain R7-VTR (Homo sapiens, UniProt Q14671 828-1176, S1079V;N1080T;E1083R). The method, boiled down: as §1
A further assay concerns the target PUM1 PUF domain R7-RVT (Homo sapiens, UniProt Q14671 828-1176, S1079R;N1080V;E1083T). The method, boiled down: as §1
Another assay deals with PUM1 PUF domain R5-GRF (Homo sapiens, UniProt Q14671 828-1176, C1007G;Q1011F). The method, boiled down:
as §1

For a further assay, the target named is PUM1 PUF domain R5-TRH (Homo sapiens, UniProt Q14671 828-1176, C1007T;Q1011H). The method, boiled down:
as §1

The target of another assay is PUM1 PUF domain R5-DFD (Homo sapiens, UniProt Q14671 828-1176, C1007D;R1008F;Q1011D). The method, boiled down:
as §1

In the next assay the target is PUM1 PUF domain R8-KFN (Homo sapiens, UniProt Q14671 828-1176, N1122K;Y1123F;Q1126N). The method, boiled down:
as §1

The target of a further assay is PUM1 PUF domain R5-GHG (Homo sapiens, UniProt Q14671 828-1176, C1007G;R1008H;Q1011G). The method, boiled down: as §1
For another assay, the target named is PUM1 PUF domain R5-EFD (Homo sapiens, UniProt Q14671 828-1176, C1007E;R1008F;Q1011D). The method, boiled down: as §1
Another assay deals with PUM1 PUF domain R5-CHQ (Homo sapiens, UniProt Q14671 828-1176, R1008H). The method, boiled down: as §1
Another assay has as its target PUM1 PUF domain R3-APK (Homo sapiens, UniProt Q14671 828-1176, C935A;R936P;Q939K). The method, boiled down:
as §1

The target of the next assay is PUM1 PUF domain R8-RFF (Homo sapiens, UniProt Q14671 828-1176, N1122R;Y1123F;Q1126F). The method, boiled down:
as §1

The target in a further assay is PUM1 PUF domain R8-KKG (Homo sapiens, UniProt Q14671 828-1176, N1122K;Y1123K;Q1126G). The method, boiled down: as §1
The target in the next assay is PUM1 PUF domain R8-KKT (Homo sapiens, UniProt Q14671 828-1176, N1122K;Y1123K;Q1126T). The method, boiled down:
as §1

In the next assay the target is PUM1 PUF domain R1-CGE (Homo sapiens, UniProt Q14671 828-1176, S863C;R864G;Q867E). The method, boiled down:
as §1

For a further assay, the target named is PUM1 PUF domain R5-RDK (Homo sapiens, UniProt Q14671 828-1176, C1007R;R1008D;Q1011K). The method, boiled down: as §1
The next assay addresses PUM1 PUF domain R4-VYG (Homo sapiens, UniProt Q14671 828-1176, N971V;H972Y;Q975G). The method, boiled down: as §1

Sequence of PUM1 PUF domain R5-DFD (Q14671 828-1176 C1007D/R1008F/Q1011D): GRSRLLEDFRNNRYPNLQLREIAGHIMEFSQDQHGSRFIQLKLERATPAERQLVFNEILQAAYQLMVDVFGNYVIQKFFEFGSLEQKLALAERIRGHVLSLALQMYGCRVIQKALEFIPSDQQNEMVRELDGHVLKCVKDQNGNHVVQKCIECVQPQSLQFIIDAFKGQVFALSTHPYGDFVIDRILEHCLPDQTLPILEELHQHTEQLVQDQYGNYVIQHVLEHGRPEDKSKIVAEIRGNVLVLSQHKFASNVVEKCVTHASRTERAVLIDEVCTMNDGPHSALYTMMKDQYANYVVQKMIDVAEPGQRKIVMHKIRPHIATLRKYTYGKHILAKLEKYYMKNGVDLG
Sequence of PUM1 PUF domain R8-KFN (Q14671 828-1176 N1122K/Y1123F/Q1126N): as the sequence (Q14671 828-1176 C1007D/R1008F/Q1011D) above, with D180C, F181R, D184Q, N295K, Y296F, Q299N counted along it
Sequence of PUM1 PUF domain R5-GRF (Q14671 828-1176 C1007G/Q1011F): as the sequence (Q14671 828-1176 C1007D/R1008F/Q1011D) above, with D180G, F181R, D184F counted along it
Sequence of PUM1 PUF domain R5-GHG (Q14671 828-1176 C1007G/R1008H/Q1011G): as the sequence (Q14671 828-1176 C1007D/R1008F/Q1011D) above, with D180G, F181H, D184G counted along it
Sequence of PUM1 PUF domain R5-TRH (Q14671 828-1176 C1007T/Q1011H): as the sequence (Q14671 828-1176 C1007D/R1008F/Q1011D) above, with D180T, F181R, D184H counted along it
Sequence of PUM1 PUF domain R7-VTR (Q14671 828-1176 S1079V/N1080T/E1083R): as the sequence (Q14671 828-1176 C1007D/R1008F/Q1011D) above, with D180C, F181R, D184Q, S252V, N253T, E256R counted along it
Sequence of PUM1 PUF domain R1-CGE (Q14671 828-1176 S863C/R864G/Q867E): as the sequence (Q14671 828-1176 C1007D/R1008F/Q1011D) above, with S36C, R37G, Q40E, D180C, F181R, D184Q counted along it
Sequence of PUM1 PUF domain R8-RFF (Q14671 828-1176 N1122R/Y1123F/Q1126F): as the sequence (Q14671 828-1176 C1007D/R1008F/Q1011D) above, with D180C, F181R, D184Q, N295R, Y296F, Q299F counted along it
Sequence of PUM1 PUF domain R3-APK (Q14671 828-1176 C935A/R936P/Q939K): as the sequence (Q14671 828-1176 C1007D/R1008F/Q1011D) above, with C108A, R109P, Q112K, D180C, F181R, D184Q counted along it
Sequence of PUM1 PUF domain R8-KKG (Q14671 828-1176 N1122K/Y1123K/Q1126G): as the sequence (Q14671 828-1176 C1007D/R1008F/Q1011D) above, with D180C, F181R, D184Q, N295K, Y296K, Q299G counted along it
Sequence of PUM1 PUF domain R7-RPE (Q14671 828-1176 S1079R/N1080P): as the sequence (Q14671 828-1176 C1007D/R1008F/Q1011D) above, with D180C, F181R, D184Q, S252R, N253P counted along it
Sequence of PUM1 PUF domain R7-RVT (Q14671 828-1176 S1079R/N1080V/E1083T): as the sequence (Q14671 828-1176 C1007D/R1008F/Q1011D) above, with D180C, F181R, D184Q, S252R, N253V, E256T counted along it

In the case of “GGCUAGAACUAGUGGAUCCCCCGGCGCCCGGCGGCUCGAGCCCGGGUAAGUUUAAAUAGUCUGCAUGCCGCCGGGCGCCAUGCCUGCAGGUCGACUCUAGAAAACAUG”, the values for the binding signal with PUM1 PUF domain R7-RPE, in the assay with PUM1 PUF domain R7-VTR and with PUM1 PUF domain R7-RVT were 3.87 log2 enrichment (interaction score), 3.74 log2 enrichment (interaction score) and 2.57 log2 enrichment (interaction score), respectively.

With “GGCUAGAACUAGUGGAUCCCCCGGCGCCCGGCGGCUCGAGCCCGGGUAAGUGUUAAUAGUCUGCAUGCCGCCGGGCGCCAUGCCUGCAGGUCGACUCUAGAAAACAUG”, the binding signal with PUM1 PUF domain R5-GRF is 3.3 log2 enrichment (interaction score); in the assay with PUM1 PUF domain R5-TRH, 4.41 log2 enrichment (interaction score).

With “GGCUAGAACUAGUGGAUCCCCCGGCGCCCGGCGGCUCGAGCCCGGGUAAGUGUAAAUAGUCUGCAUGCCGCCGGGCGCCAUGCCUGCAGGUCGACUCUAGAAAACAUG”, the binding signal is 1.75 log2 enrichment (interaction score) with PUM1 PUF domain R5-GRF; 3.03 log2 enrichment (interaction score) in the assay with PUM1 PUF domain R5-DFD; 2.9 log2 enrichment (interaction score) with PUM1 PUF domain R8-KFN; 5.68 log2 enrichment (interaction score) in the assay with PUM1 PUF domain R5-TRH; 3.84 log2 enrichment (interaction score) with PUM1 PUF domain R5-GHG; 4.36 log2 enrichment (interaction score) in the assay with PUM1 PUF domain R5-EFD. In the assay with PUM1 PUF domain R5-CHQ, the binding signal was 2.46 log2 enrichment (interaction score).

As to “GGCUAGAACUAGUGGAUCCCCCGGCGCCCGGCGGCUCGAGCCCGGGUAAGUGUCAAUAGUCUGCAUGCCGCCGGGCGCCAUGCCUGCAGGUCGACUCUAGAAAACAUG”, the binding signal is 2.82 log2 enrichment (interaction score) in the assay with PUM1 PUF domain R5-DFD and 2.77 log2 enrichment (interaction score) in the assay with PUM1 PUF domain R5-GHG.

As to “GGCUAGAACUAGUGGAUCCCCCGGCGCCCGGCGGCUCGAGCCCGGGUAAGUGUAAUUAGUCUGCAUGCCGCCGGGCGCCAUGCCUGCAGGUCGACUCUAGAAAACAUG”, the binding signal with PUM1 PUF domain R3-APK is 4.11 log2 enrichment (interaction score).

With “GGCUAGAACUAGUGGAUCCCCCGGCGCCCGGCGGCUCGAGCCCGGGUAAGCGUAAAUAGUCUGCAUGCCGCCGGGCGCCAUGCCUGCAGGUCGACUCUAGAAAACAUG”, the binding signal with PUM1 PUF domain R8-KFN was 2.26 log2 enrichment (interaction score); in the assay with PUM1 PUF domain R8-RFF, 5.12 log2 enrichment (interaction score); with PUM1 PUF domain R8-KKG it was 2.43 log2 enrichment (interaction score); with PUM1 PUF domain R8-KKT it was 3.48 log2 enrichment (interaction score).

With “GGCUAGAACUAGUGGAUCCCCCGGCGCCCGGCGGCUCGAGCCCGGGUAAGUGUAAAUGGUCUGCAUGCCGCCGGGCGCCAUGCCUGCAGGUCGACUCUAGAAAACAUG”, the binding signal with PUM1 PUF domain R1-CGE is 3.82 log2 enrichment (interaction score).

Regarding “GGCUAGAACUAGUGGAUCCCCCGGCGCCCGGCGGCUCGAGCCCGGGUAAGUGUGAAUAGUCUGCAUGCCGCCGGGCGCCAUGCCUGCAGGUCGACUCUAGAAAACAUG”, in the assay with PUM1 PUF domain R5-RDK, the binding signal is 4.56 log2 enrichment (interaction score).

Regarding “GGCUAGAACUAGUGGAUCCCCCGGCGCCCGGCGGCUCGAGCCCGGGUAAGUGUAGAUAGUCUGCAUGCCGCCGGGCGCCAUGCCUGCAGGUCGACUCUAGAAAACAUG”, in the assay with PUM1 PUF domain R4-VYG, the binding signal is 5.26 log2 enrichment (interaction score).

The values are drawn from PMC8384837, “Expanding the binding specificity for RNA recognition by a PUF domain”.
